Drawing on PubChem BioAssay AID2061305 (National Center for Advancing Translational Sciences (NCATS), 2025), this text covers Potency for 10 molecules.

Inconclusive results are not listed. The source made the active and inactive calls. The call rests on the fitted dose curve; in most records, active means well fitted inhibition curve with a large enough effect; inconclusive means small, poorly fitted or top-dose-only effect; inactive means flat fitted curve, though single readings scatter. Where a SMILES comes first, the peptide text is derived from it. [ ]: non-standard residue; d: D form. The star is where a group is joined. Dolaproine = CO[C@@H]([C@@H]1CCCN1)[C@@H](C)C(=O)O; Dil = CC[C@H](C)[C@H](NC)[C@@H](CC(=O)O)OC; NMe2Val = CC(C)[C@@H](C(=O)*)N(C)C; X1 = C[C@@H](N*)[C@@H](O)c1ccccc1; NMeV = CN[C@H](C(=O)O)C(C)C

A short description of this assay: Identification of antibody-drug conjugate (ADC) payloads which are substrates of ATP-binding cassette drug efflux transporters: ABCB1-HeLa-KB-3-1 cell line. The settings on record: KB-3-1 (HeLa derivative) viability, CellTiter-Glo, 48 h. An excerpt:
Antibody-drug conjugates (ADCs) feature an antibody recognizing a specific protein joined to a potent toxic payload. Numerous antibody-drug conjugates have received FDA approval; however, clinical resistance arises. Resistance mechanisms include decreased expression or mutation of the antibody target, impaired payload release, or increased expression of ATP-binding cassette (ABC) efflux transporters associated with multidrug resistance. We therefore sought to characterize the interaction of ABC multidrug transporters with ADC payloads. We performed a high-throughput screen with 27 common ADC payloads using cells lines expressing ABC transporters P-glycoprotein (P-gp, encoded by ABCB1) or ABCG2 (encoded by ABCG2). Confirmatory assays were also performed using cells transfected to express P-gp, ABCG2, or MRP1 (encoded by ABCC1). Several commonly used ADC payloads were substrates of P-gp, including calicheamicin gamma1, monomethyl auristatin E, DM1, and DM4. All the pyrrolobenzodiazepines tested - SJG136, SGD-1882, SG2057, and SG3199 - were substrates of P-gp, ABCG2, and MRP1. […] These findings highlight the risk of transporter-mediated resistance with certain ADC payloads and underscore the importance of selecting payloads that evade ABC transporter recognition in future ADC development.
HEK-293 cells were transfected with empty vector (pcDNA) or vector containing the human ABCB1 (MDR-19), ABCG2 (R-5), or ABCC1 gene (MRP1) and were maintained in EMEM with 2 mg/mL G418 added to maintain transporter expression. The HeLa derivative KB-3-1 and the P-gp overexpressing KB-8-5-11 subline were maintained in DMEM; KB-8-5-11 additionally received 100 ng/mL colchicine. H460 parental cells were obtained from the Division of Cancer Treatment and Diagnosis Tumor Repository, National Cancer Institute at Frederick, MD and were cultured in RPMI. The ABCG2 expressing subline H460 MX20 was generated by selecting H460 cells in 20 nM mitoxantrone. Media in all cases was supplemented with 10% FBS and 1% penicillin-streptomycin. We explored 27 common ADC payloads, in two orthogonal, paired cell line sets-a drug selected and transfected set for each transporter--to identify substrates of the ABC transporters P-gp and ABCG2. Compounds were sourced from Levena Biopharma (San Diego, CA), Selleck Chem (Houston, TX), ChemieTek (Indianapolis, IN), or Microsource Discovery Systems (Gaylordsville, CT). Screening was performed as previously described. Briefly, cells were plated at a density of 500 cells/well in 1536 well plates with compounds added using a 1536-head pin tool (Kalypsys, San Diego CA). Cells were incubated with cytotoxic drugs and processed with CellTiter Glo reagent (Promega, Madison, WI) to determine viability after 48 hours. P-gp substrates were identified by comparing compound activity between paired sets of low-expressing (sensitive) and over-expressing (resistant) cell lines.
(ATP-based viability assays read luminescence as a measure of living cells.)
As for `CC[C@H](C)[C@H](NC(=O)[C@H]1CCCCN1C)C(=O)N(C)[C@H](C[C@@H](OC(C)=O)c1nc(C(=O)N[C@@H](Cc2ccccc2)C[C@H](C)C(=O)O)cs1)C(C)C`, the Potency is 0.3 nM (active). The same measure for `CC[C@H](C)[C@H](NC(=O)[C@H]1CCCCN1C)C(=O)N(C)[C@H](C[C@@H](OC(C)=O)c1nc(C(=O)O)cs1)C(C)C`: 472 nM (active); for `CC[C@H](C)[C@@H]([C@@H](CC(=O)N1CCC[C@H]1[C@H](OC)[C@@H](C)C(=O)N[C@H](C)[C@@H](O)c1ccccc1)OC)N(C)C(=O)[C@@H](NC(=O)[C@H](C(C)C)N(C)C)C(C)C`: 0.2 nM (active). Take `CC[C@@]1(O)C(=O)OCc2c1cc1n(c2=O)Cc2cc3ccccc3nc2-1`: the Potency was 334 nM (active). On to `COc1cc2cc(c1Cl)N(C)C(=O)C[C@H](OC(=O)[C@H](C)N(C)C(=O)CCC(C)(C)S)[C@]1(C)OC1[C@H](C)C1C[C@@](O)(NC(=O)O1)[C@H](OC)/C=C/C=C(\C)C2` (stereo not given in full), for which the Potency was 0.5 nM (active). For `CC[C@H](C)[C@@H]([C@@H](CC(=O)N1CCC[C@H]1[C@H](OC)[C@@H](C)C(=O)N[C@@H](Cc1ccccc1)C(=O)O)OC)N(C)C(=O)[C@@H](NC(=O)[C@H](C(C)C)N(C)C)C(C)C` (NMe2Val-V[Dil][Dolaproine]F-OH), the Potency is 33.4 nM (active). As for `CC[C@H](C)[C@@H]([C@@H](CC(=O)N1CCC[C@H]1[C@H](OC)[C@@H](C)C(=O)N[C@H](C)[C@@H](O)c1ccccc1)OC)N(C)C(=O)[C@@H](NC(=O)[C@@H](NC)C(C)C)C(C)C` (H-[NMeV]V[Dil][Dolaproine]-X1), the Potency is 0.3 nM (active).

With `CC[C@H](C)[C@@H]1NC(=O)CNC(=O)[C@H]2Cc3c([nH]c4cc(O)ccc34)S(=O)C[C@H](NC(=O)CNC1=O)C(=O)N[C@@H](CC(N)=O)C(=O)N1C[C@H](O)C[C@H]1C(=O)N[C@@H]([C@@H](C)[C@@H](O)CO)C(=O)N2` (stereo not given in full), the Potency was 5290 nM (active). The same measure for `COc1cccc2c1C(=O)c1c(O)c3c(c(O)c1C2=O)C[C@@](O)(C(=O)CO)CC3OC1CC(N2CCOC(OC)C2)C(O)C(C)O1` (stereo not given in full): 11.8 nM (active); for `COc1cc2cc(C(=O)N3C[C@@H](CCl)c4c3cc(O)c3ccccc43)[nH]c2c(OC)c1OC`: 1.3 nM (active).
